Measurements: ChEMBL document CHEMBL1961873, “Compounds: GSK PKIS; Assays: Nanosyn kinase panel” (2012)

Assays:
[1] = biological target: Dual specificity protein kinase CLK3 (Homo sapiens) (UniProt P49761); conditions: at 1 µM;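 further: each value is the mean inhibition of CLK3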
[2] = biological target: Dual specificity tyrosine-phosphorylation-regulated kinase 1A (Homo sapiens) (UniProt Q13627); conditions: at 0.1 µM
[3] = biological target: Dual specificity tyrosine-phosphorylation-regulated kinase 1A (Homo sapiens) (UniProt Q13627); conditions: at 1 µM
[4] = biological target: Dual specificity tyrosine-phosphorylation-regulated kinase 1B (Homo sapiens) (UniProt Q9Y463); conditions: at 0.1 µM
[5] = biological target: Dual specificity tyrosine-phosphorylation-regulated kinase 1B (Homo sapiens) (UniProt Q9Y463); conditions: at 1 µM
[6] = biological target: T1, Dual specificity tyrosine-phosphorylation-regulated kinase 2 (Homo sapiens) (UniProt Q92630); conditions: at 0.1 µM
T1 sequence (whole entry): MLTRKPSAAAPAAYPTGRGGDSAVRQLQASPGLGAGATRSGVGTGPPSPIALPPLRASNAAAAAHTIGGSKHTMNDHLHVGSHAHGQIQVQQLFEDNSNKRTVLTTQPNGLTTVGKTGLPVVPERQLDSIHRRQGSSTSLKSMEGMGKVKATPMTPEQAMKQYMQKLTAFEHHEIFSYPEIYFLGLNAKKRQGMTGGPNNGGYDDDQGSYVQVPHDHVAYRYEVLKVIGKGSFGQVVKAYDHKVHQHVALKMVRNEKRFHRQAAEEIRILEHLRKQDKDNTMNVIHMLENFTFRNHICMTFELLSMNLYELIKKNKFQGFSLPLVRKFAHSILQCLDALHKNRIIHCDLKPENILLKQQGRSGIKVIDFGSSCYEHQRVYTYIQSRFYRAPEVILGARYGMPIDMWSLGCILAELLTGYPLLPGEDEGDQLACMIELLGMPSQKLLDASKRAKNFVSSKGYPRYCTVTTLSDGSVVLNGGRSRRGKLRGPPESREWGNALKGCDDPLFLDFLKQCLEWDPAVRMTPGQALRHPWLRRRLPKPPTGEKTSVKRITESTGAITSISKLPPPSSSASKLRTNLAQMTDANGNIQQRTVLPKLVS

[7] = biological target: T1, Dual specificity tyrosine-phosphorylation-regulated kinase 2 (Homo sapiens); conditions: at 1 µM
[8] = biological target: Glycogen synthase kinase-3 alpha (Homo sapiens) (UniProt P49840); conditions: at 0.1 µM
[9] = biological target: Glycogen synthase kinase-3 alpha (Homo sapiens) (UniProt P49840); conditions: at 1 µM
[10] = biological target: Glycogen synthase kinase-3 beta (Homo sapiens) (UniProt P49841); conditions: at 0.1 µM
[11] = biological target: Glycogen synthase kinase-3 beta (Homo sapiens) (UniProt P49841); conditions: at 1 µM
[12] = biological target: Homeodomain-interacting protein kinase 1 (Homo sapiens) (UniProt Q86Z02); conditions: at 0.1 µM
[13] = biological target: Homeodomain-interacting protein kinase 1 (Homo sapiens) (UniProt Q86Z02); conditions: at 1 µM
[14] = biological target: T2, Homeodomain-interacting protein kinase 4 (Homo sapiens) (UniProt Q8NE63); conditions: at 0.1 µM
T2 sequence (whole entry): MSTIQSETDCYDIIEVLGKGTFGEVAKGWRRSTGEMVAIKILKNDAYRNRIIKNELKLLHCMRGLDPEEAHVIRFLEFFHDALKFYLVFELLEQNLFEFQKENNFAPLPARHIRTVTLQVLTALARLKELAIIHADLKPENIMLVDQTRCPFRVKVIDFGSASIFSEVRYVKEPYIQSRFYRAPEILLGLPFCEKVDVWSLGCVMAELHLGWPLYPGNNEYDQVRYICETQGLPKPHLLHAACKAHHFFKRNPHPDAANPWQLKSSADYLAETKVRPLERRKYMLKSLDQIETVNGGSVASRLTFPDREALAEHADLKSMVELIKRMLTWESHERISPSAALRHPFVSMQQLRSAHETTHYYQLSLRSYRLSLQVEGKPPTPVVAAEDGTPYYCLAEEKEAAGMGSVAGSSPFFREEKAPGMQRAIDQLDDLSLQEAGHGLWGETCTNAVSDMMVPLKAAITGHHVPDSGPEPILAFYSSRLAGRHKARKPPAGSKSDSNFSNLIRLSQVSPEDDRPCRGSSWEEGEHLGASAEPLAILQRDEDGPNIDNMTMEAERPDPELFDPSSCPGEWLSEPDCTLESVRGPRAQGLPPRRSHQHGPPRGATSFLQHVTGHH

[15] = biological target: T2, Homeodomain-interacting protein kinase 4 (Homo sapiens); conditions: at 1 µM
[16] = biological target: Mitogen-activated protein kinase 9 (Homo sapiens) (UniProt P45984); conditions: at 0.1 µM
[17] = biological target: Mitogen-activated protein kinase 9 (Homo sapiens) (UniProt P45984); conditions: at 1 µM
[18] = biological target: Mitogen-activated protein kinase 1 (Homo sapiens) (UniProt P28482); conditions: at 0.1 µM
[19] = biological target: Mitogen-activated protein kinase 1 (Homo sapiens) (UniProt P28482); conditions: at 1 µM
[20] = biological target: Mitogen-activated protein kinase 3 (Homo sapiens) (UniProt P27361); conditions: at 0.1 µM;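 further: each value is a mean inhibition figure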
Chain of Mitogen-activated protein kinase 3 (Homo sapiens) (P27361 whole entry): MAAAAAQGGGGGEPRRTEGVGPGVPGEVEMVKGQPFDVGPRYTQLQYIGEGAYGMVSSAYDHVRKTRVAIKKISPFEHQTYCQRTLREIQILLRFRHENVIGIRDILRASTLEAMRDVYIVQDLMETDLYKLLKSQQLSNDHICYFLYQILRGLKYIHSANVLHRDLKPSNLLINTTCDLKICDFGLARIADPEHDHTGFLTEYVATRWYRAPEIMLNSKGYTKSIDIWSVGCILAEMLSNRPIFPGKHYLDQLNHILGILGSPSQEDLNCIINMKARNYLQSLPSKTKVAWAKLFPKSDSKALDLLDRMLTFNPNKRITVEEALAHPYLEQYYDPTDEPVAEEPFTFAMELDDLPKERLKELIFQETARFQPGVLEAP

Chain of Glycogen synthase kinase-3 beta (Homo sapiens) (P49841 whole entry, looked up): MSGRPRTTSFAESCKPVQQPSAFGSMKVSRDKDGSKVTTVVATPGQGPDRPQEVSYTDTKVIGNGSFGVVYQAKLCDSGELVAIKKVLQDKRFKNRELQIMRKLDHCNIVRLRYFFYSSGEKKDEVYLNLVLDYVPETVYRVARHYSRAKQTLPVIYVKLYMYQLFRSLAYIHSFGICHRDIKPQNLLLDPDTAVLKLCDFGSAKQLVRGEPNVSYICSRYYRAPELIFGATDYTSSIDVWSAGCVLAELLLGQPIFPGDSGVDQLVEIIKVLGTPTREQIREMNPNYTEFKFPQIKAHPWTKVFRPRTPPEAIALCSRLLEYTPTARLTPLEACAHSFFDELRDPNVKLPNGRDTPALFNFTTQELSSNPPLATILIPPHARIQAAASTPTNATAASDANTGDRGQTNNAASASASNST
Chain of Mitogen-activated protein kinase 1 (Homo sapiens) (P28482 whole entry): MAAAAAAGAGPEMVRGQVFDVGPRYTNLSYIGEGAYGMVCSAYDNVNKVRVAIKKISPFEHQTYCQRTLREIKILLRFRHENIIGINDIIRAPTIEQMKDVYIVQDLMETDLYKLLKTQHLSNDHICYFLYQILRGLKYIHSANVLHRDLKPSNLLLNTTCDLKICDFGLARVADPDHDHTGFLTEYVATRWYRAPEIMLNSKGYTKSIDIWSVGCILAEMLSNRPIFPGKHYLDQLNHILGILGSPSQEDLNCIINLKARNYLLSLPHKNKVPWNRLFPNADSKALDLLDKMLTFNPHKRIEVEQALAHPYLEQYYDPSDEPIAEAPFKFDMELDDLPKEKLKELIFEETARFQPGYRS
Chain of Dual specificity protein kinase CLK3 (Homo sapiens) (P49761 whole entry, looked up): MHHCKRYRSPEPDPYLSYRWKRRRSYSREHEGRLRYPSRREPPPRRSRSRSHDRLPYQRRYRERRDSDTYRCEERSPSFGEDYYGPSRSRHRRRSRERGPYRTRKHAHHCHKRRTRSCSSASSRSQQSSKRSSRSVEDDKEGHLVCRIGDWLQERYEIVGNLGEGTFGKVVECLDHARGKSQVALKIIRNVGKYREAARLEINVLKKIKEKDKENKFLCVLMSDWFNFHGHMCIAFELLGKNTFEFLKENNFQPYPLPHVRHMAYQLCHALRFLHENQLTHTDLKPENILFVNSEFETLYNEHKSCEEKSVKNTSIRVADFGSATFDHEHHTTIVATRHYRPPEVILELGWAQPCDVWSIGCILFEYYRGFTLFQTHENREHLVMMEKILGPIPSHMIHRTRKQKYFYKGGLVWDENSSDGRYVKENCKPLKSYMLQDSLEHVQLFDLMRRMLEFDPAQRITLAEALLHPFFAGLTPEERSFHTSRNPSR
Chain of Dual specificity tyrosine-phosphorylation-regulated kinase 1B (Homo sapiens) (Q9Y463 whole entry, looked up): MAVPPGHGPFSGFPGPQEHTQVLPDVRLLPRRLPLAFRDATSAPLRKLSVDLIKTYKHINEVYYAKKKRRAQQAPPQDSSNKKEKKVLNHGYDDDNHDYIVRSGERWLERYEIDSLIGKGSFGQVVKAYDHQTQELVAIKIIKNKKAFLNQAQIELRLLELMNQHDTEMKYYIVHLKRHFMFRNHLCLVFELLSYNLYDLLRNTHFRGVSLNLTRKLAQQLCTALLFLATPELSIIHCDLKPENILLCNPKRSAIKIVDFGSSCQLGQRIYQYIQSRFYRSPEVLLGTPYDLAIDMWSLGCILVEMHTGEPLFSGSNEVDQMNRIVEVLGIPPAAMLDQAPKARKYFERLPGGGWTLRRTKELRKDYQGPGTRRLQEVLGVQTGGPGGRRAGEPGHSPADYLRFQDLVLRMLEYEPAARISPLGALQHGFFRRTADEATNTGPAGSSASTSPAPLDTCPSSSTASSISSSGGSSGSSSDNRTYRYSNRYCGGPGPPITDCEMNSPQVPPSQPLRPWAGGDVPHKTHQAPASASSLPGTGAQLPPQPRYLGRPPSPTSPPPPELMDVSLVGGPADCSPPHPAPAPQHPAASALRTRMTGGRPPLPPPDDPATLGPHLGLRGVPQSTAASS
Chain of Mitogen-activated protein kinase 9 (Homo sapiens) (P45984 whole entry, looked up): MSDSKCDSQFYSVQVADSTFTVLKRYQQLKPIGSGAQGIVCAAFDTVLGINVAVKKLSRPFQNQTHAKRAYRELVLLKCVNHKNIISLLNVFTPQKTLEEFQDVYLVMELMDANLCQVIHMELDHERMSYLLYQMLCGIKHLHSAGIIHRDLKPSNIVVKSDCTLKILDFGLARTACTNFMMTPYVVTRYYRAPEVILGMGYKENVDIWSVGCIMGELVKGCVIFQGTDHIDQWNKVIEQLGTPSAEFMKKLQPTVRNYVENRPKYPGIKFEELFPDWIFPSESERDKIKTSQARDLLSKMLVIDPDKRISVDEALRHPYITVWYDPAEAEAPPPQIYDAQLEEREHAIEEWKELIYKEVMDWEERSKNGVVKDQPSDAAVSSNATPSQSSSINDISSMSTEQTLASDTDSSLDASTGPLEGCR
Chain of Homeodomain-interacting protein kinase 1 (Homo sapiens) (Q86Z02 whole entry, looked up): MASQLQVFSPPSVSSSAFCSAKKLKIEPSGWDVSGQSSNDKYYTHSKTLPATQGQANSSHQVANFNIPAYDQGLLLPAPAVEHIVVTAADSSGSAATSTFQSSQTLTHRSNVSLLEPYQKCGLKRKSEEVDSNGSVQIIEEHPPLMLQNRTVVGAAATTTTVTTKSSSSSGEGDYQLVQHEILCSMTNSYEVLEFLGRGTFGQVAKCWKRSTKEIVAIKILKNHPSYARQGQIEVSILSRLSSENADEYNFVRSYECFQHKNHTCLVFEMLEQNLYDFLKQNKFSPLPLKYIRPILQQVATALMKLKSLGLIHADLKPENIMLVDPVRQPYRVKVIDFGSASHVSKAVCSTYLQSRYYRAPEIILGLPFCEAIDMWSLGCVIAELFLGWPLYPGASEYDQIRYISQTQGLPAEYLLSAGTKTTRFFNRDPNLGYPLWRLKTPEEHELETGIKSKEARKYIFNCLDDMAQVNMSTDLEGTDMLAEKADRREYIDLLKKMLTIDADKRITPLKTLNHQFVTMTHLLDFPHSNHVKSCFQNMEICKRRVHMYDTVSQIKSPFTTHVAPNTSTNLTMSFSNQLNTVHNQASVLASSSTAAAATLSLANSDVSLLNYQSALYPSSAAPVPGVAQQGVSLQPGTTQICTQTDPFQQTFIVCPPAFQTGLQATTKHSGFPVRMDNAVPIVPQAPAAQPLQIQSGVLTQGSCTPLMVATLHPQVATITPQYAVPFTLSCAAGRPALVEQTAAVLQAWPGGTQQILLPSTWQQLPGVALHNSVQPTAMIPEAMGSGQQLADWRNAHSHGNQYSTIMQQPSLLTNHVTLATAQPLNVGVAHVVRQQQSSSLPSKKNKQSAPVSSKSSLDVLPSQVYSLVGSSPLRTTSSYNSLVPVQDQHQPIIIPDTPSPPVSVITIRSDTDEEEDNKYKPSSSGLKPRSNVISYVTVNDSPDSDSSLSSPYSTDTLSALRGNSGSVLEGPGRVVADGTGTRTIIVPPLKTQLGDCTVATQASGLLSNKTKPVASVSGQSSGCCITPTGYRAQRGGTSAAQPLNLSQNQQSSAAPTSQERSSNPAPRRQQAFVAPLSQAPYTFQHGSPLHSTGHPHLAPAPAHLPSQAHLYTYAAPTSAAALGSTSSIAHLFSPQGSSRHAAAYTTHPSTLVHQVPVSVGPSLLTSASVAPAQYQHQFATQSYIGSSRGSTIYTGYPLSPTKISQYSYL
Chain of Glycogen synthase kinase-3 alpha (Homo sapiens) (P49840 2-483 limits assumed): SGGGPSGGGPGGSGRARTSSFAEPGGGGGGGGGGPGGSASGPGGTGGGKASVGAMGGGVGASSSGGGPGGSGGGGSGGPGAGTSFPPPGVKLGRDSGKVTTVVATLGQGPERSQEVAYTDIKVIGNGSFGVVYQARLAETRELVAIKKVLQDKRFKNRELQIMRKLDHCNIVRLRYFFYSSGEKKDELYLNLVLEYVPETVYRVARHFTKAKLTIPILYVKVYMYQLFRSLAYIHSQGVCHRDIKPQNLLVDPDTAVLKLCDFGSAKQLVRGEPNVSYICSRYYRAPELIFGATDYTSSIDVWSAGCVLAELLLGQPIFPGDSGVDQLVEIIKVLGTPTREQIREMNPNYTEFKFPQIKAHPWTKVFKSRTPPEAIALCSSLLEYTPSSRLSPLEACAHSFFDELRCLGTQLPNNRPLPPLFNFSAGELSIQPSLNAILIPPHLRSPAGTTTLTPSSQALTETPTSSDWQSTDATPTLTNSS

Compound	inhibition [1] [%]	inhibition [2] [%]	inhibition [3] [%]	inhibition [4] [%]	inhibition [5] [%]	inhibition [6] [%]	inhibition [7] [%]	inhibition [8] [%]	inhibition [9] [%]	inhibition [10] [%]	inhibition [11] [%]	inhibition [12] [%]	inhibition [13] [%]	inhibition [14] [%]	inhibition [15] [%]	inhibition [16] [%]	inhibition [17] [%]	inhibition [18] [%]	inhibition [19] [%]	inhibition [20] [%]
c1ccc(-c2n[nH]cc2-c2ccnc(-c3ccc(OCCn4ccnc4)cc3)c2)nc1	0.82	3.79	5.07	0.31	0.62	-0.06	0.1	1.15	3.28	1.16	4.83	-0.98	-1.32	-0.24	2.03	2.7	8.69	1.6	1.52	0.3
Cc1cc(O)cc(C)c1/C=C/c1cncc(C(=O)OC(C)(C)C)c1	6.2	5.61	8.73	3.58	7.3	1.52	3.56	4.43	8.44	4.6	7.76	2.63	7.33	1.55	2.43	1.52	1.71	2.41	4.61	1.22
CC(C)c1ccc(-c2cc(-c3c[nH]nc3-c3ccccn3)ccn2)cc1	0.76	0.59	2.33	0.57	1.3	0.98	0.3	0.61	2.95	-0.15	3.51	-2.26	0.99	0.13	3.76	0.51	2.5	-0.73	2.22	0.86
N#Cc1ccc2c(-c3ccnc(NC4CC4)n3)c(-c3ccc(F)cc3)nn2c1	-0.84	1.91	0.14	-0.4	-2.94	0.64	-0.6	5.27	24.3	8.49	45.1	-2.11	0.75	-0.93	-1.01	17.2	71.1	1.33	4.26	0.07
CN(c1ccc(NC(=O)NCCN2CCOCC2)cc1)c1ccnc(Nc2ccc(CS(C)(=O)=O)cc2)n1	1.43	1.69	3.45	-0.71	2.44	1.44	3.05	4.05	8.02	4.49	5.02	2.62	5.06	6.23	31.9	1.5	3.59	5.07	8.36	4.06
NS(=O)(=O)c1ccc(N/N=C2\C(=O)Nc3ccc(C(=O)NCc4ccncc4)cc32)cc1	3.91	2.11	9.79	1.01	11.3	2.69	8.09	35.3	75.7	38.4	77.1	10.9	42.5	12.2	45.9	2.55	8.96	14.9	55.3	5.64
CCCNc1cccc(-n2ncc3c(N/N=C/c4ccncc4)ncnc32)c1	9.87	1.44	20.6	0.57	9.45	2.85	14.2	31.9	71.8	24	68.7	2.78	13.5	4.71	27.7	-0.25	6.14	1.61	1.54	1.28
COc1cc(N2CCN(C(C)C)CC2)ccc1Nc1nc(Nc2cccc3ncccc23)c2cc[nH]c2n1	1.89	0.19	5.87	1.41	7.46	-1.54	-1.74	0.06	3.49	0.31	5.17	-1.1	3.6	1.11	6.13	0.17	5.14	-2.97	-0.36	-2.04
COc1cc(N2CCN(C(C)C)CC2)ccc1Nc1nc(Nc2cccc(F)c2C(=O)O)c2cc[nH]c2n1	7.82	5.55	23	5.54	32.6	2.88	4.2	5	6.33	3.95	6.19	4.97	23.6	5.89	22.7	26.4	72.5	5.18	6.34	5.83
CN(C)CCNC(=O)Nc1ccc(N(C)c2ccnc(Nc3ccc(CS(C)(=O)=O)cc3)n2)cc1	2.89	2.86	5.24	1.37	1.57	2.66	4.33	1.56	4.32	0.61	4.47	0.8	4.6	0.19	3.28	4.37	5.22	5.77	4.8	2.98
Fc1ccc(Nc2nccc(-c3c(-c4ccc(C(F)(F)F)cc4)nn4ncccc34)n2)cc1F	4.71	2.73	5.39	1.21	2.44	2.31	3.44	2.05	4.32	1.37	3.82	0.15	4.43	0.47	3.47	1.98	3.63	3.91	4.05	1.81
CS(=O)(=O)CCNCc1ccc(-c2ccc3ncnc(Nc4ccc(OCc5ccccc5)cc4)c3c2)o1	0.48	1.93	4.22	-0.07	1.88	5.3	2.62	2.32	3.44	1.65	3.37	-0.23	3.06	0.8	4.91	2.23	2.48	4.02	3.85	2.1
COC(=O)Nc1nc2ccc(Oc3ccc(NC(=O)Nc4cc(C(F)(F)F)ccc4F)cc3)cc2s1	0.05	0.96	2.5	1.09	2.02	-0.29	0.21	0.71	4.01	-0.46	5.68	-1.19	0.81	6.92	33.5	-0.14	3.25	-1.09	0.7	0.14
